Experimental data reported in PubChem BioAssay AID1626 (SRMLSC, 2009).
In all, about 220,000 compounds went through this assay and about 2,000 (0.91%) were called active. Roughly 2% stayed inconclusive and do not appear here. Only a sample is shown. Results with a measured potency or affinity are listed apart. Values without a mark were called inactive. No stated cut-off is given here; in the data, inconclusive means inhibition above about 80% without an active follow-up result; inactive means below that; test concentration not stated here.

experiment: M. tuberculosis H37Rv growth inhibitors, H37Rv strain (AID 1626); conditions: stronger effect = higher value, concentration not given here;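 further: bacteria incubated seven days before Alamar blue readout; 0% = bacteria only wells and 100% = bacteria with antibiotic wells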

Row | SMILES | inhibition
1 | CCCCC(=O)c1ccc(O)cc1O | 77%
2 | O=C(CCO)c1ccc(O)cc1 | 12.1%
3 | CCCCCCCC(=O)N/N=C(\C)c1ccc(O)cc1O | 11.6%
4 | CCC(=O)c1ccc(O)cc1 | 14.2%
5 | O=C(NCc1ccc(Cl)cc1)c1noc2c1CCCCC2 | 4.19%
6 | COc1ccc(NC2=CC(=O)CC(c3ccccc3)C2)cc1 (configuration not stated) | -3.06%
7 | O=C(O)CC(CC(=O)Nc1ccc(F)c(Cl)c1)c1ccc(Cl)cc1Cl (configuration not stated) | -8.97%
8 | NNC(=O)C(Cc1ccccc1)NC(=O)OCc1ccccc1 (configuration not stated) | 3.92%
9 | Clc1ccc(C2=NCCN2)cc1 | 4.97%
10 | O=C(Nc1ccc(Cl)c(Cl)c1)c1ccc(Cl)c(Cl)c1 | 2.4%
11 | CCCN1C(=O)c2cc(C(=O)NCc3cccs3)ccc2C1O (configuration not stated) | -13.3%
12 | O=C(Nc1ccc(F)c(Cl)c1)C1CC(=O)n2c(nc3ccccc32)N1 (configuration not stated) | -5.64%
13 | Cc1ccc(/C=N/N2CCN(c3ccccc3)CC2)cc1 | -2.14%
14 | O=c1c(O)c(-c2cccs2)oc2ccccc12 | -4%
15 | O=c1cc(-c2cccs2)oc2ccc(Cl)cc12 | -2.31%
16 | Cc1cc(C(=O)NNS(=O)(=O)c2cccc(Cl)c2)nn1C(C)(C)C | 2.6%
17 | CC(C)(C)NC(=O)Cn1c(Cl)nc2ccccc21 | -2.82%
18 | COc1ccc(-c2csc(N)n2)cc1 | 84.2%
19 | COc1ccc(OCc2csc(N)n2)cc1 | -2.49%
20 | Cc1ccc(OCc2csc(N)n2)cc1 | 2.65%
21 | CC(=O)Nc1cccc(-c2csc(N)n2)c1 | 1.85%
22 | Nc1nc(-c2ccccc2)cs1 | 56.7%
23 | Fc1cccc(-c2csc(-c3ccno3)n2)c1 | 0.3%
24 | Nc1nc(-c2ccc3ccccc3c2)cs1 | 67.7%
25 | Nc1nc(-c2ccc(-c3ccccc3)cc2)cs1 | -0.75%

Row | SMILES | inhibition
26 | CCCCOc1ccc(NC(=O)C(=O)NCCC2=CCCCC2)cc1 | -6%
27 | Cc1ccc(NC2=NC3(CCCC3)N=C(N)N2)c(C)c1 | -0.52%
28 | CCC1CCCCN1C(=O)CSc1nnc(CNC(=O)COc2ccc(Cl)cc2)o1 (configuration not stated) | 0.62%
29 | CC(=O)Nc1ccc(C(=O)NCC(=O)OCc2ccccc2F)cc1 | 8.24%
30 | C=CCNC(=O)c1sc(-c2ccccc2)nc1C | -4.4%
31 | COCCn1c(SCC(=O)N2CCN(c3ccccc3)CC2)nc2c(c1=O)SC(C)C2 (configuration not stated) | -6.25%
32 | O=C(COC(=O)c1cccs1)NCC1CCCO1 (configuration not stated) | -10.3%
33 | COC(=O)Nc1ccc(S(=O)(=O)NCc2ccccn2)cc1 | 4.77%
34 | Cc1ccc2c(c1)C1CN(C)CCC1N2C(=O)c1cccc(S(=O)(=O)N(C)C)c1 (configuration not stated) | 1.67%
35 | COCCOc1ccc(C(F)(F)F)cc1Nc1nc2ccccc2o1 | 11.7%
36 | COc1cc(/C=N/OCC(=O)Nc2cc(C)on2)ccc1OCc1ccccc1 | 6.49%
37 | O=[N+]([O-])c1ccc(N2CCCCC2)s1 | 48.3%
38 | CC1CCCN(c2c([N+](=O)[O-])cc(C(=O)O)cc2[N+](=O)[O-])C1 (configuration not stated) | -5.57%
39 | O=C(Cc1c[nH]c2ccccc12)NCc1ccc2c(c1)OCO2 | 8.71%
40 | CCOc1c(OC)ccc2c3c(c(=O)oc12)CCCC3 | 12.9%
41 | CCCOc1ccc2c3c(c(=O)oc2c1OCCC)CCCC3 | 30.6%
42 | Cc1cc(CNC(=S)Nc2ccc(Br)cc2Cl)nn1C | 9.6%
43 | Cc1ccc(N=Cc2c(O)n(-c3ccc(C)cc3)c(=O)[nH]c2=O)cc1 | -7.29%
44 | Cc1cccc(-n2c(O)c(C=Nc3ccc(O)cc3)c3ccccc3c2=O)n1 | -0.55%
45 | CCN(CC)c1ccc(N=Cc2c(O)n(-c3ccc(OC)cc3)c(=O)[nH]c2=O)cc1 | -3.8%
46 | COc1cc(CN=Cc2c(O)n(C(C)(C)C)c(=O)[nH]c2=O)cc(OC)c1 | -1.21%
47 | CCOc1ccccc1-n1c(O)c(C=Nc2ccc(N(CC)CC)cc2)c(=O)[nH]c1=O | -4.16%
48 | CCOc1ccc(N=Cc2c(O)n(Cc3ccccc3)c(=S)[nH]c2=O)cc1 | 72.9%
49 | COc1ccc(N=Cc2c(O)n(-c3cccc(C)n3)c(=O)c3ccccc23)cc1 | 16.8%
50 | CCOc1ccc(-n2c(O)c(C=Nc3ccc(N4CCOCC4)cc3)c(=O)[nH]c2=O)cc1 | -4.71%

Row | SMILES | inhibition
51 | O=C(O)c1ccc(CSc2nc3ccc(N4C(=O)C5C6C=CC(C6)C5C4=O)cc3s2)cc1 (configuration not stated) | -3.36%
52 | CN=C1SC(CC(=O)Nc2ccccc2F)C(=O)N1C (configuration not stated) | -3.74%
53 | COc1cccc(NC(=S)NNC(=O)c2ccccc2OC(F)F)c1 | -13.3%
54 | COc1ccc(C)cc1N(C(=O)CNC(=O)c1ccco1)C(C(=O)NC1CCCC1)c1cccnc1 (configuration not stated) | -8.51%
55 | COc1cccc(-c2nn(-c3ccccc3)cc2CN(C)Cc2ccon2)c1 | -3.56%
56 | CN(C)S(=O)(=O)c1ccc2oc(SCC(N)=O)nc2c1 | -16.7%
57 | CC1=NN(C(=O)COc2ccccc2)C(O)(c2cccnc2)C1 (configuration not stated) | -1.6%
58 | COc1ccc(CCN(C)CC(O)c2ccccc2)cc1OC (configuration not stated) | 1.49%
59 | CCOc1ccc(-n2c(O)c(C=Nc3ccc(N(CC)CC)cc3)c(=O)[nH]c2=O)cc1 | -0.69%
60 | CCOc1ccc(-n2c(O)c(C=Nc3ccc(NC(C)=O)cc3)c(=O)[nH]c2=O)cc1 | 4.04%
61 | CC1CCCN(c2nc3c(c(=O)[nH]c(=O)n3C)n2CCSc2ncccn2)C1 (configuration not stated) | 2.85%
62 | COC(=O)C1C2c3ccccc3OC1(C)N=c1s/c(=C/c3cn(C)nc3C)c(=O)n12 (configuration not stated) | -3.65%
63 | COC(=O)C1C2c3ccccc3OC1(C)N=c1s/c(=C/c3cnn(C)c3)c(=O)n12 (configuration not stated) | 58.3%
64 | Cc1c(C)[n+](=O)c2c(n1[O-])C(Br)CCC2Br (configuration not stated) | 0.09%
65 | COC(=O)c1cccc(NC(N)=S)c1 | 2.04%
66 | NC(=O)Oc1cccc(OC(N)=O)c1 | -7.05%
67 | C#CCOc1ccc(Br)cc1/C=N/O | 7.55%
68 | O=C(NCc1cccs1)c1cc(-c2ccncc2)nc2ccc(Br)cc12 | 71.8%
69 | Cc1cc(N)n2ncc(-c3cccc(Br)c3)c2n1 | 22.8%
70 | O=C(O)CSC1c2ccccc2C(=O)N1c1ccccc1 (configuration not stated) | -1.63%
71 | CC(C)CNC(=O)Cn1c(=O)c2c(ncn2CC(C)C)n(Cc2ccccc2)c1=O | 7.42%
72 | Cc1ccc(NC(=S)NNC(=O)c2ccco2)cc1 | 7.01%
73 | O=C(Nc1ncc(Cc2cccc([N+](=O)[O-])c2)s1)c1ccco1 | 1.37%
74 | O=C(Nc1ncc(Cc2ccccc2Cl)s1)c1ccc(-c2cccc([N+](=O)[O-])c2)o1 | -0.67%
75 | COC(=O)c1ccc(OCC(O)CN2C(=O)NC(C)(C)C2=O)cc1 (configuration not stated) | -2.31%

Row | SMILES | inhibition
76 | CN(C)C(CNC(=O)c1cc(S(=O)(=O)N(C)c2ccccc2)ccc1Cl)c1cccs1 (configuration not stated) | -3.17%
77 | Cc1occc1C(=O)N/N=C/C1=C(N2CCOCC2)C(=C\c2ccc(Cl)cc2)/CC1 | -4.7%
78 | O=C(NCc1cccnc1)c1ccc(COc2ccccc2Br)cc1 | 12%
79 | O=C(NCCC(=O)N1CCOCCOCCOCCOCC1)OCc1ccccc1 | -3.39%
80 | NS(=O)(=O)c1ccc(CNC(=O)c2cc(-c3ccccn3)nc3ccc(Cl)cc23)cc1 | 8.36%
81 | CCOC(=O)N1CCN(C(=O)c2ccc3nc4ccc(Cl)cc4c(=O)n3c2)CC1 | 2.6%
82 | CCNC(=O)CN1C(=O)NC(Cc2ccccc2)(Cc2ccccc2)C1=O | -0.94%
83 | COc1ccc(NC(=O)Nc2ccc(F)cc2F)cc1 | 10.7%
84 | COc1ccc(CN2C(=O)CS/C2=N/N=C/c2ccccc2)cc1 | -0.88%
85 | CCNC(=S)N(Cc1c(C)noc1C)c1ccccc1 | -11.8%
86 | CCOc1cc(/C=N/NC(=O)CSc2nncn2C)ccc1OCc1cccc(C)c1 | 5.11%
87 | COc1ccccc1C1C2=C(N=c3s/c(=C/c4cccc(OCC(=O)O)c4)c(=O)n31)c1ccccc1CC2 (configuration not stated) | -4.54%
88 | COc1cccc(C2C3=C(N=c4s/c(=C\c5ccccc5O)c(=O)n42)c2ccccc2CC3)c1OC (configuration not stated) | 5.15%
89 | COc1cccc(C2C3=C(N=c4s/c(=C\c5ccc(O)cc5)c(=O)n42)c2ccccc2CC3)c1OC (configuration not stated) | 6.52%
90 | COc1ccc(/C=c2/sc3n(c2=O)C(c2ccccc2OC)C2=C(N=3)c3ccccc3CC2)cc1O (configuration not stated) | 16.2%
91 | CCOc1ccc(NC(=O)Nc2ccc(Br)cn2)cc1 | 0.855%
92 | CCOC(=O)N1CCN(C(=O)c2ccccc2NC(=O)c2ccc(F)cc2)CC1 | 22.6%
93 | COc1ccc(C2/C=C\CN(C(=O)Oc3ccccc3)CC(=O)N2Cc2ccc(F)cc2)cc1 (configuration not stated) | 0.77%
94 | CC(NC(=O)Cn1c(NCCO)nc2ccccc21)C1CC2CCC1C2 (configuration not stated) | -0.5%
95 | O=C1C(NS(=O)(=O)c2cccs2)=C(N2CCN(c3cccc(Cl)c3)CC2)C(=O)c2ccccc21 | 72.6%
96 | O=C1C(NS(=O)(=O)c2cccs2)=C(N2CCN(c3ccccc3)CC2)C(=O)c2ccccc21 | 6.53%
97 | COc1ccccc1N1C(=O)C2CC=CC(C)C2C1=O (configuration not stated) | -9.33%
